The list is not random: actives were taken first. Their share in the collection is about 4%.
RAD52 anneal inh = inhibitors of human RAD52 DNA annealing. P43351. recombinant RAD52 DNA annealing, FRET fluorescence. inhibition, % at 18.7 µM. 0.46% of 360,000 active. AID 651710;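 active = every replicate showing at least 50% inhibition; inconclusive = mean inhibition at least 50% but not in every replicate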
DENV2 CPE rescue = inhibitors of DENV2 cytopathic effect | DENV2-infected cells, cytopathic effect rescue, plate reader | CPE inhibition, % at 9.99 µM | 1.7% of 350,000 active | AID 651640; in the data active = CPE inhibition above about 20%, passing the limit was not always enough; inconclusive = no clear call, values can overlap the other calls; tested in BHK-21 cells;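 note: 0% = median of neutral control wells and 100% = median of positive control wells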
ERAP1 HTS inh = ERAP1 (human) enzyme inhibition. inhibition, % at 10.7 µM. Q9NZ08. recombinant ERAP1, Leu-AMC fluorescence, 60 min. 0.15% of 340,000 active;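 active = mean replicate inhibition of at least 30%, or all replicates individually reaching that 30% level; inactive = mean below 30% and not every replicate reaching it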;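 note: 0% = neutral control wells and 100% = L-leucinethiol positive control wells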
Target sequence (Q9NZ08 whole entry, looked up): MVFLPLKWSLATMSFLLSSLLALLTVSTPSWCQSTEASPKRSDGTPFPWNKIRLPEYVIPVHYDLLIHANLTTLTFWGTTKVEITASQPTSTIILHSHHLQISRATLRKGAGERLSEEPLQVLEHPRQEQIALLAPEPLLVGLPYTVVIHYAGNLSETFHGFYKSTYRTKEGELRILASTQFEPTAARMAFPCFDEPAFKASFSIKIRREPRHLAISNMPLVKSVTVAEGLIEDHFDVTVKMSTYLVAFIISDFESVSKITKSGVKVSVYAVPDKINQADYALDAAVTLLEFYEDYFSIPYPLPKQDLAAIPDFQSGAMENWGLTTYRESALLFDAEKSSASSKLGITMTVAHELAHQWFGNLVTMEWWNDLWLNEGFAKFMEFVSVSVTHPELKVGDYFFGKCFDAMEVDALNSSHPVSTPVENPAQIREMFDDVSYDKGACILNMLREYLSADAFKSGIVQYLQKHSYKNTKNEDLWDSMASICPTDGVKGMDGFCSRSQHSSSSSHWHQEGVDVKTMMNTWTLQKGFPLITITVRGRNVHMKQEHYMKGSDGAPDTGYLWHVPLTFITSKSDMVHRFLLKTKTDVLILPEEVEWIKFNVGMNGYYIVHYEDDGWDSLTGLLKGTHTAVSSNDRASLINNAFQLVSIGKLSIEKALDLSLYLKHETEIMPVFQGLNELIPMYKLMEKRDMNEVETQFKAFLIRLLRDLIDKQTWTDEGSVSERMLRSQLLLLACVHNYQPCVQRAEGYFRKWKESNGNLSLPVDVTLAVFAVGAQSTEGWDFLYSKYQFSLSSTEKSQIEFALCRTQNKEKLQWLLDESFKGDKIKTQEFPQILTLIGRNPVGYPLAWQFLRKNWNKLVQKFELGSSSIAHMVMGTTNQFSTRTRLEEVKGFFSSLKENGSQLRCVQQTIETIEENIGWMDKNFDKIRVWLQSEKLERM
MLL AF4-AF9 inh = inhibitors of human MLL-AF4/AF9 interaction. P42568. 0.47% of 350,000 active. AID 651704. inhibition, % at 10 µM. AlphaScreen, biotin-AF4 peptide binding to FLAG-AF9;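 active = every replicate reaching a set inhibition limit, whatever the replicate mean, cut at about 25% in these data; inconclusive = mean inhibition reaches that limit but some replicates miss it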;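 note: 0% = plate neutral control median and 100% = total signal loss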
FGF22 binding = FGF22 (human) thermal shift binding; Q9HCT0; recombinant FGF22 thermal shift, SYPRO orange fluorescence; percent of sucrose octasulfate shift, DMSO zero; activity (Tm shift, normalised), % at 9.99 µM; 1.5% of 340,000 active; AID 651658;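 active = mean Tm shift, scaled 0 neutral to 100 positive control, at about 1.3% or above, every replicate too, limit read from the data; inconclusive = no clear call, values can overlap the other calls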
* hit, by the source's call; ? = inconclusive; . = no result shown; ! = not active in a repeat.

SMILES	RAD52 anneal inh	DENV2 CPE rescue	ERAP1 HTS inh	MLL AF4-AF9 inh	FGF22 binding
CCCC(=O)Nc1ccc2c(c1)OC[C@H](C)N(C(=O)CC1CC1)C[C@H](C)[C@H](OC)CN(C)C2=O	8	0	1	-1	0
O=[N+]([O-])c1cc([N+](=O)[O-])c(Oc2ccc(F)cc2)cc1NN1CCCCC1	-7	0	-3	1	0
C[C@@H]1CN([C@H](C)CO)S(=O)(=O)c2ccc(C3=CCCC3)cc2O[C@@H]1CN(C)S(=O)(=O)c1ccc(F)cc1	-8	13	-1	-1	0
Cc1noc(NS(=O)(=O)c2ccc(NC(=O)/C=C/c3ccc(C(C)C)cc3)cc2)c1C	-14	-1	3	4	1.4*
C[C@@H]1CN([C@@H](C)CO)C(=O)c2cccc(NC(=O)c3nc4ccccc4s3)c2O[C@@H]1CN(C)S(=O)(=O)c1ccc(Cl)cc1	4	9	-1	1	1
CC(C)C[C@@H](COc1ccccc1)N1CCN(CCc2ccccc2)CCC1=O	-12	101*	5	1	0
O=C(CCCn1cc([N+](=O)[O-])cn1)N1CCCCC1	-6	-1	-1	-4	0
OC[C@@H]1Nc2ccc(-c3ccccc3)cc2[C@H]2[C@@H]1CCN2Cc1ccc(F)cc1	0	49*	1	-3	1
C[C@@H]1CN([C@H](C)CO)C(=O)c2cccc(NC(=O)C3CCOCC3)c2O[C@@H]1CN(C)Cc1ccc(Oc2ccccc2)cc1	15	3	6	5	0
O=C1ON=C(c2ccc(Cl)c([N+](=O)[O-])c2)/C1=C/c1cccc([N+](=O)[O-])c1O	-7	0	99*	-2	0
C[C@@H]1CCCCO[C@H](CN(C)Cc2ccc(Cl)c(Cl)c2)[C@@H](C)CN([C@H](C)CO)C(=O)c2cc(NC(=O)NC3CCCCC3)ccc2O1	-12	-1	0	1	-1
CC(C)NC(=O)N1[C@H](CO)[C@@H](c2ccccc2)C12CN(C(=O)c1ccccn1)C2	-8	10	-1	-2	0
CC(C)(C)c1ccc(OCCC(=O)OCC(=O)NC2CCS(=O)(=O)C2)cc1 (stereo not given)	-1	3	1	-8	43*
COC(=O)[C@@]12C[C@@H](CC(=O)NCc3ccc(OC)c(OC)c3)C(=O)N(Cc3ccco3)C1=CCC(C)(C)C2	-6	22*	0	.	0
CO[C@H]1CN(C)C(=O)c2ccc(NC(=O)Nc3cccc(Cl)c3)cc2OC[C@@H](C)NC[C@@H]1C	24	-11	3	10	0
O=C(CC1S/C(=N/N=C/c2cccs2)NC1=O)Nc1ccc(Cl)cc1 (stereo not given)	-13	-7	2	0	0
CNC[C@@H]1Oc2ccc(NS(=O)(=O)c3cccs3)cc2CC(=O)N([C@H](C)CO)C[C@H]1C	7	-9	-1	-2	0
Cc1ccccc1-n1ncc2c1CC(C)(C)CC2NC(=O)CSc1ccncc1 (stereo not given)	-21	108*	0	-2	0
Cc1ccc(-c2cnc3c(c2)C(=O)N([C@H](C)CO)C[C@H](C)[C@H](CN(C)C(=O)Cc2ccccc2)O3)cc1	2	76*	2	-2	0
OCC1(Cc2ccc(Cl)cc2)CCN(Cc2ccc3nsnc3c2)CC1	-19	.	-4	3	0
Cc1n[nH]c(=O)c2c(NC(=O)CSc3nnc(-c4ccco4)n3C)oc(C)c12	0	-3	-1	1	1
CSc1ccccc1NC(=O)Cn1c([N+](=O)[O-])cnc1C	-6	?	1	42*	0
CCN(CC)CCCN=C1N[C@@H](c2ccccc2)C(C(=O)OC)=C(C)N1CC	-10	1	63*	-5	0
COc1ccc(-c2nc(SCC(=O)Nc3cccc(S(N)(=O)=O)c3)n[nH]2)cc1	-6	4	-1	-3	1.8*
O=C(COC(=O)c1cccc(Br)c1)Nc1ccc2[nH]c(=O)[nH]c2c1	-6	73*	1	-2	0
SMILES	RAD52 anneal inh	DENV2 CPE rescue	ERAP1 HTS inh	MLL AF4-AF9 inh	FGF22 binding
COc1ccc(/C=C(/NC(=O)c2ccccc2)C(=O)N2CCCC2)cc1OC	-9	-4	0	0	42
O=C(O)CNC(=O)c1ccccc1Br	-8	-6	-6	0	43*
CCOC(=O)c1cc2c(=O)n3cccc(C)c3nc2n(CC(C)C)c1=NC(=O)c1ccco1	-11	-13	.	-8	0
Cc1cc(/C=C\c2ccccc2)nc2ccccc12	-3	5	2	26*	0
COc1ccc2c3c([nH]c2c1)[C@@H](CO)N(CC1CC1)CC31CN(C(=O)Nc2cccc(F)c2)C1	8	-4	1	-1	0
COc1cc(CN2CCN(c3cccc(C)c3C)CC2)cc([N+](=O)[O-])c1O	-15	1	7	4	43*
CN(C)S(=O)(=O)Oc1ccsc1C(=O)Nc1ccc(Br)cc1	-8	1	-3	-3	57*
O=C(N[C@H]1CCC(=O)N(CCSc2ccc(Br)cc2)CC1)OCc1ccccc1	12	-2	-2	-1	0
COc1ccc(S(=O)(=O)N(C)C[C@H]2OCCCC[C@H](C)Oc3ccc(N(C)C)cc3C(=O)N([C@H](C)CO)C[C@@H]2C)cc1	-18	23*!	-10	6	-1
CCCN(C)C[C@H]1Oc2ncc(-c3cccnc3)cc2C(=O)N([C@@H](C)CO)C[C@H]1C	-4	8	0	-3	0
CCCCCC(O)CCCC(=O)O (stereo not given)	-5	8	-3	-5	0
CC(=O)c1ccc(NC(=O)CN2C(=O)/C(=C/C=C/c3ccccc3)SC2=S)cc1	-42	-6	-5	-6	1.4*
CC(C)(C)OC(=O)N[C@H]1C=C[C@@H](CC(=O)OCC(F)(F)F)C1	-8	36*	11	-1	0
CCOc1ccc(-n2c(SCC(N)=O)nnc2-c2cccnc2)cc1	-3	23*	7	.	0

Source: PubChem BioAssay (Broad Institute)
